# Experimental data reported in PubChem BioAssay AID1942 (Johns Hopkins Ion Channel Center, 2009).
# About 580 (24%) of roughly 2,400 compounds were called active.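 Rule for the calls: active = activity change at or above the mean plus 3 SD of buffer wells without dofetilide, per plate; inactive = the rest.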 A selection follows.
# Target: Potassium voltage-gated channel subfamily KQT member 2 (Rattus norvegicus) (UniProt O88943)
# Assay: KCNQ2 potentiation in CHO cells – cell-based, FluxOR thallium flux, counter-screen for hERG block protector project, confirmation (AID 1942);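 note: normalized value minus buffer-control mean plus three SD of buffer wells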
# Settings: FluxOR thallium flux fluorescence, at 10 µM, active compounds read high
# Potassium voltage-gated channel subfamily KQT member 2 (Rattus norvegicus), sequence (O88943 whole entry, looked up): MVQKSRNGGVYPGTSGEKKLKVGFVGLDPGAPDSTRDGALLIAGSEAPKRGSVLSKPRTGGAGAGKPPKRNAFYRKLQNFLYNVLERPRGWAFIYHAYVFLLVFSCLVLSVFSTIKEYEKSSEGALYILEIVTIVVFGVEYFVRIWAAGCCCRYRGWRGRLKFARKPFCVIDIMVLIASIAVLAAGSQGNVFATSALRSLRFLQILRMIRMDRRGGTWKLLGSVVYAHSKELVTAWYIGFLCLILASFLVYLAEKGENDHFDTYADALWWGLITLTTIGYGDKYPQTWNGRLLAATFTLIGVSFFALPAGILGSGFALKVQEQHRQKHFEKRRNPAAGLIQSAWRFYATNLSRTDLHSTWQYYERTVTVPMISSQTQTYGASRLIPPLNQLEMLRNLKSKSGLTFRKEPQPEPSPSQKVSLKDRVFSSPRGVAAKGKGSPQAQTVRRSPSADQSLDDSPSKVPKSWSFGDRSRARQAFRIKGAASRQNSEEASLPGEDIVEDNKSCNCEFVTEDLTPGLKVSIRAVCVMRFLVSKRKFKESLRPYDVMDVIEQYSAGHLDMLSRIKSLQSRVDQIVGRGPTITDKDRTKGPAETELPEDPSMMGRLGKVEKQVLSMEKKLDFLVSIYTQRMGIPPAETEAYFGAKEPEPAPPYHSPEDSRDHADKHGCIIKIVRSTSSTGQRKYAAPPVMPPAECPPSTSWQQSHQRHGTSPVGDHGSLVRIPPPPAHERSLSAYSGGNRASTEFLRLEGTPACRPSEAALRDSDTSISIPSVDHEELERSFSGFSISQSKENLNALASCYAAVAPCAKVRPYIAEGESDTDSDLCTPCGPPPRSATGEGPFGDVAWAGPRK
row,Structure (SMILES),"activity change, less the hit threshold"
1,Cc1ccc(-n2nc3ccc(N)cc3n2)c(C)c1,-29.1% (inactive)
2,O=C(C1CCN(S(=O)(=O)c2cc(Cl)ccc2Cl)CC1)N1CCOCC1,-26% (inactive)
3,CC(C)Oc1ccc(CNC(=O)C2CCN(C(=O)N3CCOc4ccccc43)CC2)cc1,-20.2% (inactive)
4,Cc1ccsc1/C=N/NC(=O)CNC(=O)c1ccccc1,-13.4% (inactive)
5,CN(C(=O)CSc1ncnc2sc(-c3ccccc3)cc12)C1CCS(=O)(=O)C1 (configuration not stated),80.2% (active)
6,C=CCn1c(O)c(N=NC(=S)Nc2ccccc2F)c2cc(S(=O)(=O)N3CCOCC3)ccc21,-16.8% (inactive)
7,Cc1cnc(C(=O)Nc2nccs2)cn1,-18.4% (inactive)
8,COc1cccc(/C=N/NC(=O)CSc2ccccc2C)c1O,-2.9% (inactive)
9,S=c1[nH]c2ccccc2n2cccc12,-14.5% (inactive)
10,COC(=O)Nc1c(-c2ccccc2)nc2ccccn12,-17% (inactive)
11,COc1ccc(/C=C/C(=O)Nc2ccccc2C(=O)O)cc1OC,4.9% (active)
12,COc1cccc(C(=O)NC(=S)Nn2cnnc2)c1OC,-19.6% (inactive)
13,CC(NC(=O)c1ccncc1)C(C)(C)C (configuration not stated),2.9% (active)
14,CCCCCC(=O)NNC(=S)NC(=O)c1ccc([N+](=O)[O-])cc1,-31.9% (inactive)
15,COC(=O)c1sccc1NS(=O)(=O)c1ccc(F)cc1F,-1.9% (inactive)
16,S=c1[nH]nc(CSc2nc3ccccc3s2)n1C1CCCCC1,-2.2% (inactive)
17,CCOC(=O)c1ccc(Oc2cc(C)nc(SC)n2)cc1,11.9% (active)
18,CCOc1ccc(Nc2ccc([N+](=O)[O-])c3nonc23)cc1,-4.2% (inactive)
19,CCOC(=O)c1c(C)[nH]c(C)c1S(=O)(=O)N1CCCCC1,-11% (inactive)
20,CCOC(=O)N1CCN(C(=O)c2ccc(C)c(S(=O)(=O)Nc3ccccc3)c2)CC1,4% (active)
21,COc1ccc(NC(=O)N2CCN(c3ccc([N+](=O)[O-])cc3)CC2)cc1OC,-23.2% (inactive)
22,O=C1N(CN2CCN(Cc3ccccc3)CC2)c2ccccc2C12OCCCO2,-12.5% (inactive)
23,Cc1cc(OCC(=O)Nc2cc(S(=O)(=O)N3CCOCC3)ccc2N2CCCC2)ccc1C(C)C,-14.1% (inactive)
24,CCCCNC(=O)c1onc(CSc2nc3ccccc3[nH]2)c1C(=O)NCCCC,-19% (inactive)

row,Structure (SMILES),"activity change, less the hit threshold"
1,Cc1ccc2nc(NC(=S)NC(=O)c3ccco3)sc2c1,-6.5% (inactive)
2,Cc1cc(O)c(/C=N/OCc2ccc(Cl)cc2Cl)c(=O)o1,-19.1% (inactive)
3,Cc1ccc(C(=O)Nc2sc3c(c2C(=O)O)CCCCC3)o1,-23.9% (inactive)
4,Cc1ccccc1Cn1c(O)c(N=NC(=S)Nc2ccccc2F)c2ccccc21,-20.7% (inactive)
5,CC(C)Oc1cc(S(=O)(=O)N2CCCCC2)ccc1N,-15.7% (inactive)
6,Cc1cccc(/C=C/C(=O)c2cc(Br)ccc(=O)c2O)c1,3% (active)
7,CS(=O)(=O)N(Cc1ccccc1)c1ccc(C(=O)Nc2ccc(C(N)=O)cc2)cc1,-23.7% (inactive)
8,CC(=O)OCC1O[C@@H](O[C@@H]2C[C@H]3C(C)(C)[C@H](OC(C)=O)CC[C@]3(C)[C@H]3CC[C@]45C[C@]4(CC[C@H]5[C@@H](C)C[C@@H](O)[C@H](O)C(C)(C)O)[C@@]32C)[C@H](O)[C@@H](O)[C@@H]1O (some centres not stated),1% (active)
9,COC(=O)c1sccc1NC(=S)NCc1ccc(Cl)cc1,3.3% (active)
10,CC(C)c1ccc(/C=N/n2c(COc3ccccc3)n[nH]c2=S)cc1,-16.5% (inactive)
11,NC(=O)Cn1c2[n+](c3ccccc31)CC(O)CS2 (configuration not stated),-19.2% (inactive)
12,O=C(NC(=S)Nc1ccccn1)c1cc(-c2ccccc2)nc2ccccc12,-12% (inactive)
13,O=C(NC(=S)Nc1nc2ccccc2s1)c1cccs1,7.1% (active)
14,Cc1cccc(NC(=S)NC(=O)c2ccc(Br)o2)c1,46.1% (active)
15,CCOC(=O)Cc1csc(NC(=S)NC(=O)c2ccccc2Br)n1,9.2% (active)
16,CCCn1c(SC(C)C(=O)N2CCOCC2)nc2ccc(Br)cc2c1=O (configuration not stated),-15.9% (inactive)
17,Cc1[nH]n(-c2cccc3ccccc23)c(=O)c1/C=N/c1sc2c(c1C#N)CCC2,-0.6% (inactive)
18,Cc1ccc2c(Cl)cc(Cl)c(OCC(=O)NC3CCS(=O)(=O)C3)c2n1 (configuration not stated),-23.4% (inactive)
19,O=C(CCNS(=O)(=O)c1ccc(Cl)cc1)OCC(=O)N1CCN(C(=O)c2ccco2)CC1,-17.9% (inactive)
20,CC(C)=CCCC1=CCC2C(=O)NNC(=O)C2C1 (configuration not stated),-15.8% (inactive)
21,CCOC(=O)C1=NN(C(=O)c2cccc(Br)c2)C(O)(C(C)(C)C)C1 (configuration not stated),87.6% (active)
22,O=C(Cn1cncn1)c1ccccc1Br,-24% (inactive)
23,CC(C)(C)OC(=O)NCCCC(CCCNC(=O)OC(C)(C)C)C(=O)O,-22.6% (inactive)
